{"source": "PubChem BioAssay (EPA / NIEHS)", "note": "Where “and” joins values, the source holds several entries; their conditions need not be identical. Equal values may be shown once. Results filed as inconclusive are left out. Some compounds were tested as several samples or in several runs, with calls that do not always agree. Calls of active or inactive are those of the source. How the source made its calls: active means hit-call score of the fitted dose curve at least 0.9, where 1 is the maximum; inconclusive means response in the unintended direction; inactive means score below 0.9."}
{"test_system": "not listed separately", "experiment": "ACEA_ER_AUC_viability: ACEA Biosciences xCELLigence Real-Time Cell Analysis on Estrogen Receptor Agonism for Viability (AID 2283782);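 further: hit means loss of impedance signal meaning reduced cell growth or viability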", "in_short": "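Read-out: real-time electrical impedance (RT-CES) area under curve, loss of signal taken as reduced viability, normalized to DMSO baseline. T-47D cells, charcoal-stripped serum medium, compounds up to 100 uM final, continuous exposure, 80 h.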"}
{"compound": "O=C(Nc1ccc2[nH]ccc2c1)c1cc2cc(F)ccc2n1Cc1cccc(F)c1", "AC50": "12.4 µM (active)"}
{"compound": "C=CC(=O)OCCCCCC(C)C", "outcome": "inactive"}
{"compound": "C=CC#N", "outcome": "inactive"}
{"compound": "Nc1ccc(N=Nc2ccc(-c3ccc(N=Nc4c(S(=O)(=O)O)cc5cc(S(=O)(=O)O)c(N=Nc6ccccc6)c(O)c5c4N)cc3)cc2)c(N)c1", "outcome": "inactive"}
{"compound": "Cn1sc(Cl)cc1=O", "AC50": "86.9 µM (active)"}
{"compound": "CC(=[OH+])/C=C(/C)[O-].CC(=[OH+])/C=C(/C)[O-].CC(=[OH+])/C=C(/C)[O-].[Fe]", "outcome": "inactive"}
{"compound": "O=c1[nH]c(=O)[nH]c(=O)[nH]1", "outcome": "inactive"}
{"compound": "C=C(C)C(=O)[O][Sn]([CH2]CCC)([CH2]CCC)[CH2]CCC", "AC50": "1.43 µM (active)"}
{"compound": "CCOP(OCC)OCC", "outcome": "inactive"}
{"compound": "CCCCCCCCCCCCCCCC[n+]1ccccc1", "AC50": "5.69 µM (active)"}
{"compound": "O=C(O)C(Cl)(Cl)Cl", "outcome": "inactive"}
{"compound": "ClCCBr", "outcome": "inactive"}
{"compound": "C[C@H]1O[C@@H](O[C@H]2[C@@H](O)C[C@H](O[C@H]3[C@@H](O)C[C@H](O[C@H]4CC[C@@]5(C)[C@H](CC[C@@H]6[C@@H]5CC[C@]5(C)[C@@H](C7=CC(=O)OC7)CC[C@]65O)C4)O[C@@H]3C)O[C@@H]2C)C[C@H](O)[C@@H]1O", "AC50": "0.159 µM (active)"}
{"compound": "O=P(O)(O)CN(CP(=O)(O)O)CP(=O)(O)O", "outcome": "inactive"}
{"compound": "O=C1C(Cl)=C(Cl)C(=O)c2ccccc21", "AC50": "16.7 µM (active)"}
{"compound": "CC1CCCCC1NC(=O)Nc1ccccc1", "note": "(stereo not given)", "AC50": "26.2 µM (active)"}
{"compound": "COS(=O)(=O)c1ccc(C)cc1", "outcome": "inactive"}
{"compound": "c1cc[c]([Hg][c]2ccccc2)cc1", "AC50": "36.3 µM (active)"}
{"compound": "C=CCc1ccc(OC)cc1", "outcome": "inactive"}
{"compound": "Cc1ccccc1N", "AC50": "0.893 µM (active)", "outcome": "inactive"}
{"compound": "ClC1(Cl)C2(Cl)C3(Cl)C4(Cl)C(Cl)(Cl)C5(Cl)C3(Cl)C1(Cl)C5(Cl)C24Cl", "note": "(stereo not given)", "outcome": "inactive"}
{"compound": "CCN1CCC2(CC1)COc1cc3c(cc12)N(C(=O)c1ccc(-c2ccc(-c4nnc(C)o4)cc2C)cc1)CC3", "AC50": "8.01 µM (active)"}
{"compound": "C[C@@H]1C[C@@H]([C@H](O)CC2CC(=O)NC(=O)C2)C(=O)[C@@H](C)C1", "AC50": "522 nM (active) and 1.49 µM (active)"}
{"compound": "Nc1ccc(-c2ccc(N)c(Cl)c2)cc1Cl", "outcome": "inactive"}
{"compound": "O=C(c1ccccc1)C(Cl)Cl", "AC50": "22.6 µM (active)"}
{"compound": "CC(C)(c1ccc(OCC2CO2)cc1)c1ccc(OCC2CO2)cc1", "note": "(stereo not given)", "AC50": "82.5 µM (active)"}
{"compound": "CC(=O)[O][Hg][c]1ccccc1", "AC50": "1.32 µM (active)"}
{"compound": "CC(C)CCCCCCOC(=O)c1ccccc1C(=O)OCCCCCCC(C)C", "AC50": "40.9 µM (active)"}
{"target": "AR (gene 367) (UniProt P10275)", "sequence (P10275 whole entry, looked up)": "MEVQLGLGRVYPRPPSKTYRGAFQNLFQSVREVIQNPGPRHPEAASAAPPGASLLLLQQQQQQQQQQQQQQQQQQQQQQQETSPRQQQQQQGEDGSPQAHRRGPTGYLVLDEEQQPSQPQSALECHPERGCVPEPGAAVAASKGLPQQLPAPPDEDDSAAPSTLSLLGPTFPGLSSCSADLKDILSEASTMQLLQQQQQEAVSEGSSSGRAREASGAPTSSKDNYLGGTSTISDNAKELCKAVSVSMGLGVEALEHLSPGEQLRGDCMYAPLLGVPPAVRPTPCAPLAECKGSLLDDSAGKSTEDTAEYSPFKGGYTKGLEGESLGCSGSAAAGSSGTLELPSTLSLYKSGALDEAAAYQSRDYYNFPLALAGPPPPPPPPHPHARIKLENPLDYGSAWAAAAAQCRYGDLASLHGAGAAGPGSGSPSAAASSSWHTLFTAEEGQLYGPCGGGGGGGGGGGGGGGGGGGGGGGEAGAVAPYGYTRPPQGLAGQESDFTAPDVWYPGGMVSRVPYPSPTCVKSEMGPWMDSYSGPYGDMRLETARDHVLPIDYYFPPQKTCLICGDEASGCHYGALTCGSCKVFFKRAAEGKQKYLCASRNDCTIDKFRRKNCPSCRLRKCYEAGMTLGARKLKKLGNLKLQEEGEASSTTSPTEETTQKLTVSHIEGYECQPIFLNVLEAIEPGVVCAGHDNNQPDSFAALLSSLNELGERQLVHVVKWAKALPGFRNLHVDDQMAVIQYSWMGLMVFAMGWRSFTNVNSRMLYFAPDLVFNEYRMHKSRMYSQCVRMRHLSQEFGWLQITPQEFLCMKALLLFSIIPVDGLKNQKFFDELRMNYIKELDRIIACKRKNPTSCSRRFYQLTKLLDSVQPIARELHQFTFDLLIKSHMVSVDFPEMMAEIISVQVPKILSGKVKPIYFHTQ", "experiment": "ACEA_AR_agonist_80hr: ACEA Biosciences xCELLigence Real-Time Cell Analysis on Androgen Receptor Agonism for Proliferation (AID 2283783);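 further: hits increase impedance growth signal above DMSO baseline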", "in_short": "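Impedance (RT-CES) growth signal at 80 h post-dose; 22Rv1 cells, 8-pt 1:4 series, top 100 uM final, DMSO ≤0.5%; duplicate plates; gain-of-signal fit relative to DMSO baseline.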"}
{"compound": "O=[N+]([O-])c1ccc(O)c([N+](=O)[O-])c1", "outcome": "inactive"}
{"compound": "C=CC(=O)OCCCCCC(C)C", "AC50": "50 µM (active)"}
{"compound": "O=c1[nH]c(=O)[nH]c(=O)[nH]1", "outcome": "inactive"}
{"compound": "c1cc[c]([Hg][c]2ccccc2)cc1", "outcome": "inactive"}
{"compound": "C[C@H]1CCCC(=O)CCC/C=C/c2cc(O)cc(O)c2C(=O)O1", "outcome": "inactive"}
{"compound": "CCN1CCC2(CC1)COc1cc3c(cc12)N(C(=O)c1ccc(-c2ccc(-c4nnc(C)o4)cc2C)cc1)CC3", "outcome": "inactive"}
{"compound": "CC(C)(c1ccc(OCC2CO2)cc1)c1ccc(OCC2CO2)cc1", "note": "(stereo not given)", "outcome": "inactive"}
{"test_system": "not listed separately", "experiment": "STM_H9_NormalizedViability: Cytotoxicity Assessment at 120 hours in the Stemina devTOX quickPredict H9 human embryonic stem cell (hESC)-based Assay (AID 2283784)", "in_short": "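CellTiter-Fluor RFU, background-subtracted, expressed relative to 0.1% DMSO neutral control by plate. Pluripotent H9 cells; treatment with daily re-dosing. Plates carried 1uM methotrexate (positive) and 5 nM methotrexate (negative) references.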"}
{"compound": "O=C(Nc1ccc2[nH]ccc2c1)c1cc2cc(F)ccc2n1Cc1cccc(F)c1", "outcome": "inactive"}
{"compound": "O=[N+]([O-])c1ccc(O)c([N+](=O)[O-])c1", "outcome": "inactive"}
{"compound": "C=C(C)C(=O)[O][Sn]([CH2]CCC)([CH2]CCC)[CH2]CCC", "AC50": "0.713 µM (active)"}
{"compound": "O=C(O)C(Cl)(Cl)Cl", "outcome": "inactive"}
{"compound": "ClC1(Cl)C2(Cl)C3(Cl)C4(Cl)C(Cl)(Cl)C5(Cl)C3(Cl)C1(Cl)C5(Cl)C24Cl", "note": "(stereo not given)", "outcome": "inactive"}
{"compound": "CCN1CCC2(CC1)COc1cc3c(cc12)N(C(=O)c1ccc(-c2ccc(-c4nnc(C)o4)cc2C)cc1)CC3", "AC50": "8.14 µM (active)"}
{"compound": "ClCC(Cl)CCl", "outcome": "inactive"}
{"compound": "C[C@@H]1C[C@@H]([C@H](O)CC2CC(=O)NC(=O)C2)C(=O)[C@@H](C)C1", "AC50": "2.46 µM (active)"}
{"compound": "CC(=O)[O][Hg][c]1ccccc1", "AC50": "0.387 µM (active)"}
